Experimental data reported in PubChem BioAssay AID504850 (National Center for Advancing Translational Sciences (NCATS), 2011).
Among all 2,300 compounds or so, about 1,200 (52%) were called active. About 34% were inconclusive and are not listed. The call rests on the fitted dose curve; in most records, active means well fitted inhibition curve with a large enough effect; inconclusive means small, poorly fitted or top-dose-only effect, or effect the other way; inactive means no such curve, though single readings can be large or run the other way. So high a share suggests a set chosen from earlier hits. This is one part of the list.

Assay: Confirmation screen for delayed death inhibitors of the malarial parasite plastid, 48 hour incubation; further: nearly all actives have a fitted effect of over 65% in size
Settings: P. falciparum-infected erythrocytes, luciferase growth; series mostly up to 28.7 µM
Method in brief: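 Single-generation (48 h, 37 C) exposure of integrated firefly luciferase-reporter P. falciparum in red cells, 0.1% parasitemia at 2% hematocrit, Albumax-supplemented RPMI. Falling luciferase signal marks parasite growth inhibition.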
Potency means the concentration at half of the fitted maximal effect.

SMILES | Potency
Cc1ccc(-c2nn(C(C)(C)C)c3ncnc(N)c23)cc1 | 5.62 µM (active)
COC(=O)[C@]1(CC(C)C)N[C@H](c2ccc(-c3ccc(F)cc3)c(OC)c2)[C@@H]2C(=O)N(C)C(=O)[C@@H]21 | 6.31 µM (active)
CCc1nc(SCC(=O)Nc2ccc(N(C)C)cc2)n[nH]1 | inactive
O=C(Cc1cccc2ccccc12)Nc1ccccc1C(=O)O | inactive
CCn1c(=O)c(CCC(=O)N2CCOCC2)c(C)c2c(C)nn(-c3ccccc3)c21 | 14.1 µM (active)
O=C(Nc1cc(Cl)ccc1N1CCCC1)C1=NN(c2ccccc2)C(=O)CC1 | 14.1 µM (active)
O=C1C2CCCN2C(c2ccccc2)N1c1nccs1 (stereo unspecified) | inactive
COc1ccccc1CNC(=O)CCCn1nc(C)c2c(C)n(-c3ccccc3)nc2c1=O | 12.6 µM (active)
CSC1=NC(C)(C)C=C(/C=C/c2ccc(Cl)cc2Cl)N1 | 1.78 µM (active)
CC(=O)/C=C/c1ccc2ccccc2n1 | 12.6 µM (active)
COc1ccc(NC(=O)[C@H](Cc2c[nH]c3ccccc23)NC(=O)[C@@H]2Cc3ccccc3CN2)cc1 | 7.94 µM (active)
O=C(N/N=C(\CC(=O)c1cccs1)C(F)(F)F)c1ccncc1 | inactive
Nc1c(C(=O)CSc2nc3ccccc3o2)c(=O)[nH]c(=O)n1C1CC1 | 14.1 µM (active)
C/C(N)=C(/C#N)C(=O)COC(=O)c1cc(C)n(-c2ccc(F)cc2)c1C | 10 µM (active)
COc1ccc(C)cc1S(=O)(=O)N1CCN(S(=O)(=O)c2cc(C(=O)O)ccc2C)CC1 | 11.2 µM (active)
CN(C(=O)CN1C(=O)CCSc2ccc(S(=O)(=O)N3CCCC3)cc21)c1ccccc1 | 11.2 µM (active)
CN(C)c1cc[n+](CC(=O)Nc2ccc(OC(F)F)cc2)cc1 | 2.82 µM (active)
Cc1ccc(NC2=C/C(=N\S(=O)(=O)c3cccs3)c3ccccc3C2=O)c(C)c1 | 0.282 µM (active)
Cn1c(Cc2cccc3ccccc23)nnc1SCc1ccc([N+](=O)[O-])cc1 | 14.1 µM (active)
COc1ccc(S(=O)(=O)N2CCc3ccccc32)cc1C(=O)Nc1cccnc1 | 12.6 µM (active)
CCCCN1/C(=C/c2cccc[n+]2C)Sc2cc(NC(C)=O)ccc21 | 3.16 µM (active)
COCCN1CCCC(CNCc2cn(C)nc2-c2ccc(Oc3ccccc3)cc2)C1 (stereo unspecified) | 7.94 µM (active)
O=c1cc(CSc2nc(NCc3ccccc3)c3ccccc3n2)nc2ccc(Cl)cn12 | 5.01 µM (active)

SMILES | Potency
CN(C)S(=O)(=O)c1cccc(NC(=S)N/N=C/c2cc(Br)ccc2O)c1 | 3.55 µM (active)
CC(NC(=O)c1ccc([N+](=O)[O-])o1)C12CC3CC(CC(C3)C1)C2 (stereo unspecified) | 12.6 µM (active)
COc1cccc(-c2sc3ccc(OC)cc3c2-c2cc(F)cc(OC)c2)c1 | 11.2 µM (active)
C#Cc1ccc(CN2CCN(CCCc3ccccc3)C(CCO)C2)cc1 (stereo unspecified) | 11.2 µM (active)
CCCCOc1ccc(N2C(N)=NC(N)=NC23CCCCC3)cc1 | 2 µM (active)
O=[N+]([O-])c1ccc(N2CCN(c3ccccc3)CC2)nc1 | inactive
C=CCNC(=O)c1onc(CSc2cccc(Cl)c2)c1C(=O)O | inactive
CCC(=O)c1ccc(N2CCN(C(=O)c3cc([N+](=O)[O-])ccc3N3CCN(C)CC3)CC2)c(F)c1 | 10 µM (active)
COc1ccc(-c2cc(-c3ccccc3)nc(SCC(=O)Nc3nccs3)c2C#N)cc1 | 2.24 µM (active)
O=C(c1ccccc1Br)N1CCN(c2ccccn2)CC1 | inactive
Cc1cccc2c1NC(=O)/C2=C\C(=O)c1cccs1 | inactive
O=C(c1cc(COc2cccc(C(F)(F)F)c2)on1)N1CCC(Oc2cccnc2)CC1 | 12.6 µM (active)
Cc1[nH]c(=O)c(C(=O)/C=C/c2ccccc2)c2c1CCCC2 | 6.31 µM (active)
COc1cccc(CN(C)Cc2cc(=O)oc3c(C)c(C)ccc23)c1 | inactive
CCn1c(=O)cc(C(=O)OC)sc1=Nc1ccc(F)c(F)c1 | inactive
C[C@@H]1CCC2[C@@H](C)[C@@H](O)O[C@@H]3O[C@@]4(C)CC[C@@H]1[C@@]23OO4 (stereo partly specified) | 0.0251 µM (active)
Cc1c(OCC(=O)NCc2cccnc2)ccc2c3c(c(=O)oc12)CCC3 | inactive
O=C(NC1CCCCC1)C(c1ccncc1)N(Cc1ccccc1)C(=O)c1ccc(-c2ccccc2)[nH]1 (stereo unspecified) | 4.47 µM (active)
O=C(c1cccc(Cl)c1)c1nn(-c2ccccc2)c(=O)cc1C(F)(F)F | 12.6 µM (active)
CCOC(=O)N1C/C(=C\c2ccccc2)C(=O)/C(=C/c2ccccc2)C1 | 6.31 µM (active)
Cn1c(=O)c(=O)n(C)c2cc(N3CCCCC3)c(NS(=O)(=O)c3ccc(Br)cc3)cc21 | 11.2 µM (active)
COc1ccc2[nH]cc(CCCN3C(=O)c4ccccc4C3=O)c2c1 | inactive
COc1cc2cc[n+](Cc3ccc([N+](=O)[O-])cc3)cc2cc1OC | 5.01 µM (active)

SMILES | Potency
CCOc1ccccc1NC(=O)/C(C#N)=C/c1cccnc1 | 14.1 µM (active)
c1ccc(Cn2nnc3c(N4CCCCCC4)ncnc32)cc1 | 14.1 µM (active)
Cc1nn2c(Nc3ccccc3)c3c(nc2c1-c1ccccc1)CCC3 | 15.8 µM (active)
C#CCn1c(S(=O)(=O)Cc2ccc(F)cc2)nc(-c2ccccc2)c1-c1ccccc1 | 14.1 µM (active)
CC#CC#Cc1cccc(=O)o1 | 8.91 µM (active)
Cc1ccc(-n2nc3c(=O)n(CCCC(=O)NCc4ccco4)nc(C)c3c2C)cc1 | 6.31 µM (active)
O=C(/C=C/Sc1ncn[nH]1)c1ccc(Cl)cc1 | 12.6 µM (active)
CC1CCC/C=C/C(=O)c2c(O)cc(O)cc2CC(=O)O1 (stereo unspecified) | 7.08 µM (active)
Cn1c(CCN2CCCC2)nc2cc(NS(=O)(=O)c3ccc(Cl)cc3)ccc21 | 11.2 µM (active)
Cn1c(=O)oc2cc(S(=O)(=O)NCCC(=O)NCc3ccc(F)cc3)ccc21 | 15.8 µM (active)
CC1CCC(NC(=O)CN(C)S(=O)(=O)c2ccc3c(c2)c(=O)n(C)c(=O)n3C)CC1 (stereo unspecified) | 10 µM (active)
O=C(NC1CCN(Cc2ccccc2)CC1)C1CCN(c2nnc(-n3cccc3)s2)CC1 | 10 µM (active)
Fc1ccc(Nc2nc(N3CCOCC3)nc(N3CCOCC3)n2)cc1 | 14.1 µM (active)
N#CC(C#N)=C1C=CC=CN1/C(=C\c1ccco1)C(=O)c1ccc(Cl)cc1 | 14.1 µM (active)
CC1CCCN(Cc2c(O)ccc3c(=O)c(-c4nc5ccccc5s4)c(N)oc23)C1 (stereo unspecified) | 0.316 µM (active)
O=C(Nc1ccc2c(c1)CCCN2C(=O)c1ccco1)c1cc([N+](=O)[O-])ccc1Cl | 12.6 µM (active)
O=C(NCc1ccc(F)cc1)C1CCN(S(=O)(=O)c2ccc(Br)s2)CC1 | 12.6 µM (active)
CN(CCc1ccccn1)C(=O)c1ccc(OC2CCN(CCc3ccccc3)CC2)cc1 | 14.1 µM (active)
COc1ccc([C@@]2(C(C)C)ON(c3ccccc3C(F)(F)F)C2=O)cc1 | 1.12 µM (active)
COc1ccc(OC)c(CNC(=O)c2ccc(C)c(NC(=O)C3=C(C)OCCS3)c2)c1 | 12.6 µM (active)
COc1cccc2sc(Nc3nnc(-c4ccc(F)cc4)o3)nc12 | 7.08 µM (active)
CC(Oc1ccc(Br)cc1)C(=O)N1CCN(c2ccccn2)CC1 (stereo unspecified) | 15.8 µM (active)
O=C(O)c1ccc(/C=N/NC(=O)c2ccc3c(c2)OCCO3)cc1 | inactive

SMILES | Potency
O=C(CSc1nc(-c2ccco2)cc(C(F)(F)F)n1)Nc1ccccc1C(F)(F)F | 14.1 µM (active)
C=CCN(c1ccccc1)S(=O)(=O)c1cccc(C(=O)N2CC(C)CC(C)C2)c1 (stereo unspecified) | 14.1 µM (active)
CC1CN(c2nc(-c3ccc(Br)cc3)nnc2-c2ccccc2)CC(C)N1 (stereo unspecified) | 3.98 µM (active)
COc1ccc(OC)c(-c2nc(C(=O)NC3CCN(Cc4ccccc4)CC3)cc3c2[nH]c2ccccc23)c1 | 4.47 µM (active)
Cc1cc(C)c(NC(=O)c2cccc3c2C(=O)N(C2CCCCC2)C3)c(C)c1 | 10 µM (active)
O=C(CCl)Nc1cccc(Oc2cnccn2)c1 | 4.47 µM (active)
CC(c1ccco1)N(C(=O)c1cc(Cl)cc(Cl)c1)c1ccccn1 (stereo unspecified) | 11.2 µM (active)
C(=C\c1nc(N2CCCCCC2)c2ccccc2n1)/c1ccccc1 | 6.31 µM (active)
N#Cc1cccc(NC(=O)Cn2c3[n+](c4ccc(C(F)(F)F)cc42)CCCCC3)c1 | 4.47 µM (active)
O=C(c1ccc(Cl)cc1)C(Cn1cncn1)C(Sc1ccccc1)c1ccccc1 (stereo unspecified) | 14.1 µM (active)
Fc1ccc2cnc(-c3ccccc3)c(-c3ccc(C(F)(F)F)cc3)c2c1 | 15.8 µM (active)
Nc1nonc1-n1nnc(C(=O)N/N=C/c2cccc(Cl)c2)c1-c1ccc2c(c1)OCO2 | 0.126 µM (active)
CC1CCCN(c2ccc(F)cc2N)C1 (stereo unspecified) | 14.1 µM (active)
Nc1nc(CCl)nc(N(c2ccccc2)c2ccccc2)n1 | 8.91 µM (active)
CC(=O)O[C@@]12CO[C@@H]1C[C@H](O)[C@@]1(C)C(=O)[C@H](O)C3=C(C)[C@@H](OC(=O)C(O)[C@@H](NC(=O)OC(C)(C)C)c4ccccc4)C[C@@](O)([C@@H](OC(=O)c4ccccc4)[C@H]21)C3(C)C (stereo partly specified) | 0.141 µM (active)
Cc1cccc(C)c1NC(=O)CCCn1nc(C)c2c(C)n(-c3ccccc3)nc2c1=O | 12.6 µM (active)
CN(c1ccccc1)S(=O)(=O)c1cc(C(=O)N2CCN(c3ncccn3)CC2)ccc1Cl | 11.2 µM (active)
O=C(O)CCCN1C(=O)/C(=C\C(Cl)=C\c2ccccc2)SC1=S | 14.1 µM (active)
CCOC(=O)c1cc(-c2ccccc2)sc1NC(=O)C(C)OC(=O)c1cccnc1Cl (stereo unspecified) | 11.2 µM (active)
O=C(NCCCN1CCCC1)c1ccc2c(c1)N(Cc1ccccc1F)C(=O)c1ccccc1S2=O (stereo unspecified) | 12.6 µM (active)
CC[C@@H](C(=O)[C@@H](C)[C@@H](O)[C@H](C)CCc1ccc(C)c(O)c1C(=O)O)[C@H]1O[C@](CC)([C@H]2CC[C@](O)(CC)[C@H](C)O2)C[C@@H]1C | 0.708 µM (active)
Cn1cc([N+](=O)[O-])c(C(=O)Nc2ccn(C34CC5CC(CC(C5)C3)C4)n2)n1 | inactive
